According to PubChem BioAssay AID430 (Sanford-Burnham Center for Chemical Genomics, 2006):
The whole screen tested about 63,000 compounds, of which about 1,100 (1.7%) were called active. Cut-off read from the data, not from the text of the source: active = cytotoxicity above about 50%; inactive = the rest. The entries come from a sample that favours actives as a whole. Measured potencies and affinities stand elsewhere.

Experiment: HPDE-C7 pancreatic duct cell viability loss – fluorescence, HTS (AID 430);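 note: cells exposed to compound for 48 hours before viability readout; 0% = vehicle and 100% = reference cytotoxic drug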
Conditions: HPDE-C7 pancreatic duct cells viability, at 10 µM, stronger effect = higher value

SMILES	cytotoxicity
CCOc1ccc(NS(=O)(=O)c2ccc(NS(C)(=O)=O)cc2)cc1	-4.7% (inactive)
Cc1ccc(NC(=O)CN2C(=O)NC(Cc3ccccc3)C2=O)cc1 (stereo not given)	-48.1% (inactive)
Cc1[nH]c2ccc(-c3nnc(SCC(=O)N4CCCc5ccccc54)o3)cc2c1C	-10.5% (inactive)
CCn1c(=O)cc(SCC(=O)Nc2cccnc2)c2ccccc21	-11.6% (inactive)
COc1ccc(-c2nc(C(N)=O)c3[nH]c(=O)n(-c4ccccc4OC)c3n2)c(OC)c1	-6.2% (inactive)
CCc1c(C)nc2ncnn2c1NCCc1ccc(OC)cc1	64.9% (active)
COc1ccc2c(c1)Sc1ccccc1N2CCN(C)C	12.2% (inactive)
COc1ccc(-n2nc(C(=O)NCc3ccco3)c3c4ccccc4n(C)c3c2=O)cc1Cl	2.9% (inactive)
COC(=O)c1ccc(CSc2nc(N)cc(N)n2)cc1	-4.4% (inactive)
CCn1c(C)c(C(C)=O)c(N2CCCCC2)nc1=S	-8.3% (inactive)
OC(Cn1cncn1)c1ccc(Cl)cc1Cl (stereo not given)	1.1% (inactive)
CCN(CC)C(=O)CSC(=Nc1ccccc1F)NC#N	3.7% (inactive)
N=c1n(CCN2CCCCC2)c2ccccc2n1CC(O)c1cccc(Br)c1 (stereo not given)	44.6% (inactive)
O=C(Nc1cccc2cccnc12)c1ccc(Br)o1	5.6% (inactive)
CCN(C(=O)CSc1nc2nc(C)cc(C)n2n1)c1ccccc1	-4% (inactive)
Cc1cnc(-c2nnc(N(C)C(=O)C3CCCO3)s2)cn1 (stereo not given)	-5.4% (inactive)
CCOC(=O)C1=C(CSc2nc(C)ccc2C#N)OC(N)=C(C#N)C1c1cccc(OC)c1OC (stereo not given)	59.3% (active)
O=C(NCCOC(=O)c1ccc(Cl)c(S(=O)(=O)N2CCCCC2)c1)c1ccncc1	-9.8% (inactive)
N#CCSc1nc2cc(C(=O)N3CCC(C(N)=O)CC3)ccc2c2nc3ccccc3n12	75.7% (active)
COc1ccc(S(=O)(=O)Nc2nc(C(F)(F)F)cs2)cc1	-2.3% (inactive)

SMILES	cytotoxicity
Cc1oc(-c2ccc(Cl)cc2)nc1CN1CCC(C(=O)N2CCN(Cc3ccccc3)CC2)CC1	9.6% (inactive)
O=C(CN(CCc1ccccc1)C(=O)CNS(=O)(=O)c1ccccc1)NCC1CCCO1 (stereo not given)	-10.5% (inactive)
Cc1cc(C)c2nc(N3CCCN(C(=O)c4cnccn4)CC3)c(C#N)cc2c1	-0.7% (inactive)
O=C(OCCN1CCOCC1)c1cccnc1	0.3% (inactive)
CCN(CC)c1ccc2c(C)c(CN3CCOCC3)c(=O)oc2c1	24.1% (inactive)
COc1ccccc1N1CCN(c2ccc(-c3ccccc3)nn2)CC1	61.1% (active)
N#Cc1nc(-c2ccc(OCc3ccccc3)cc2)oc1NCc1cccnc1	0.6% (inactive)
COc1ccccc1NC(=O)C1(C)Cc2ccccc2C(=O)O1 (stereo not given)	10.1% (inactive)
O=S(=O)(/C=C/c1ccccc1)n1cnc2ccccc21	22.4% (inactive)
Cc1cc(C)c2nc(-c3ccccn3)cc(C(=O)Nc3cc(C)on3)c2c1	6.6% (inactive)
O=C(Nc1cccc(Cl)c1)N1CCN(Cc2ccccc2)CC1	17.3% (inactive)
CSc1ccc(S(=O)(=O)Nc2ccc3c(c2)OCCO3)cc1	8.6% (inactive)
CCc1ccc2c(COn3nnc4ccc(S(=O)(=O)N(C)C)cc43)cc(=O)oc2c1	59.1% (active)
CCn1c(=O)cc(SCC(=O)NCc2ccco2)c2ccccc21	62.1% (active)
c1ccc(-c2oc3ncnc(NCCCN4CCOCC4)c3c2-c2ccccc2)cc1	48.6% (inactive)
COc1ccc(CN(C2CCCC2)S(=O)(=O)c2ccc(-n3cnnn3)cc2)cc1OC	-39.1% (inactive)
O=C(Nc1cccc(C(F)(F)F)c1)c1cccnc1N1CCN(CCO)CC1	-10.8% (inactive)
O=C(CCCCn1c(=S)[nH]c2ccsc2c1=O)NCc1ccco1	-3% (inactive)
CCC(=O)Nc1cc(-c2nn(C)c(=O)c3ccccc23)ccc1N1CCCCC1	5.4% (inactive)
COc1ccc(Nc2oc(-c3ccccc3Cl)nc2C#N)cc1	57.9% (active)

SMILES	cytotoxicity
CCOC(=O)c1ccccc1NC(=O)c1ccccc1SC	25.3% (inactive)
N#Cc1nc(-c2ccc(OCc3ccc(Cl)cc3)cc2)oc1NCCCn1ccnc1	-0.4% (inactive)
CN(Cc1nnc(SCC(=O)NCCc2ccccc2)n1C)S(=O)(=O)c1ccccc1	-11.2% (inactive)
CCn1c2ccccc2c2cc(NC(=O)CSc3nnc(-c4ccccc4OC)n3N)ccc21	57.2% (active)
CCCn1c(=O)c(C(=O)Nc2nnc(CC)s2)c(O)c2ccccc21	51.2% (active)
Cc1cccc(NC(=O)N2CCC(NC(=O)c3ccccc3C)CC2)c1	2.1% (inactive)
O=C(O)c1cc(-c2ccccc2)nc2ccccc12	-1.2% (inactive)
Cc1ccc(C(=O)NCc2ccc3c(c2)OCO3)cc1S(=O)(=O)N1CCOCC1	-5.3% (inactive)
CCS(=O)(=O)C(=C(Nc1ccc(OC)cc1)Nc1ccc(OC)cc1)S(=O)(=O)CC	-21.8% (inactive)
COc1cc(CN2CCSCC2)cc(OC)c1OC	-9.5% (inactive)
CCC(c1nnnn1Cc1ccco1)N(Cc1cc2cc(OC)ccc2[nH]c1=O)C1CCCCC1 (stereo not given)	97.7% (active)
COc1ccc(-c2nc3ccccc3c(=O)n2CCCn2ccnc2)cc1	-0.2% (inactive)
N#CC1=C(N)NC(SCC(=O)O)=C(C#N)C12CCCC2	4.9% (inactive)
COc1ccc(NC(=O)Cn2cnc3c(cnn3-c3ccc(C)c(C)c3)c2=O)c(OC)c1	-1.2% (inactive)
O=c1c2c3nc4ccccc4nc3n(-c3ccc4c(c3)OCCO4)c2ncn1CC1CCCO1 (stereo not given)	0.3% (inactive)
Cc1ccc(C(=O)N2CCN(c3cccc(Cl)c3)CC2)cc1C	36.8% (inactive)
CC1CN(c2nc3ccccn3c(=O)c2/C=C(\C#N)S(=O)(=O)c2ccccc2)CC(C)O1 (stereo not given)	-12.3% (inactive)
CCCOC(=O)c1ccc(-c2c(C)noc2-c2ccc(OC)cc2O)o1	-2.8% (inactive)
O=C(OCC(=O)N(C1CCCCC1)C1CCCCC1)c1ccncc1	4.3% (inactive)
O=C1SC(SCc2ccccc2)=N/C1=C\c1ccco1	2.6% (inactive)
